Screens: PubChem, National Center for Advancing Translational Sciences (NCATS)
Shiga toxin inh: inhibitors of Shiga toxin in Vero cells; Vero cells, Shiga toxin protein synthesis inhibition reporter; inhibition, % at 38.7 µM; 9.2% of 290,000 active; in the data active means inhibition mostly above about 28%, no sharp cut-off; inactive means mostly below about 43%
Pf growth 48h: inhibits P. falciparum growth in the first generation, 48 h; P. falciparum luciferase growth in erythrocytes, 48 h; Potency, µM (doses to about 28.7 µM), actives largely listed as inhibitors; 5.9% of 310,000 active
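Compounds are pin-transferred into medium, infected erythrocytes (2% hematocrit, 0.1% parasitemia final) are added, and plates sit one parasite generation at 37 C in 5% CO2. Detection reagent is then added and luminescence measured.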
CHX counter: counter-screen hit for Shiga toxin inhibitors, cycloheximide | 12% of 300,000 active | cell reporter, cycloheximide protein synthesis inhibition counterscreen | max response, %; in the data active means max response mostly above about 13%, no sharp cut-off; inactive means mostly below about 14%; further: read at 38.3 µM for the half of the compounds with a filed dose
Pf growth 96h: P. falciparum growth inhibition at 96 hours | P. falciparum luciferase reporter growth, 96 h | Potency, µM (doses to about 28.7 µM), actives largely listed as inhibitors | 6.9% of 320,000 active | AID 504834
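Delayed-death screen, second-generation endpoint: infected erythrocytes, 2% hematocrit, 0.05% parasitemia final; 96 hours at 37 C, 5% CO2; luciferase detection reagent; luminescence decrease equals reduced growth.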
A number is an active result; - = inactive; ? = inconclusive; . = no result shown; [ ] = remark or other dose. Compounds with a hit are over-represented: about 21% of the library has one in this group of screens. Unless noted, the call rests on the fitted dose curve; in most records, active means well fitted inhibition curve with a large enough effect; inconclusive means small, poorly fitted or top-dose-only effect, or another doubt; inactive means no such curve, though single readings can be large or run the other way.

SMILES	Shiga toxin inh	Pf growth 48h	CHX counter	Pf growth 96h
O=c1c2ccccc2nnn1CSc1ncnc2ccccc12	-	-	-	?
CCCn1cnc2c(oc3ccccc32)c1=O	39	-	29	?
COCCn1c(SCC(=O)Nc2sccc2C(N)=O)nnc1-c1ccncc1	-	-	-	?
CCS(=O)(=O)c1ccc(C(=O)NC2CC2)c(Cl)c1Cl	-	-	-	-
CCN(CC)c1ccc(NC(=O)c2ccccc2F)cc1S(=O)(=O)Nc1ccccc1OC	-	4.7µM	-	10µM
COc1cccc(CSCC(=O)NCCc2ccccc2)c1OC	-	-	-	-
Cc1cccn2c(CN[C@H]3CCCCNC3=O)c(C(=O)N3CCOCC3)nc12	-	-	-	9.3µM
CCN1CCN(c2cc(C)c3cc(NC(=S)N4CCCCC4)ccc3n2)CC1	-	?	21	?
COC(=O)Cn1nnc(-c2cccc(OC)c2)n1	65	-	22	-[5.75 µM]
CC1CCN(C(=O)CCNS(=O)(=O)c2ccccc2)CC1	56	-	22	?
CCN(CC)CCNC(=O)C(Oc1ccccc1)Oc1ccccc1	-	-[0.00184 µM]	-	-
Cc1ccc2nc(Nc3nc(-c4ccccc4)cc(=O)[nH]3)nc(C)c2c1	-	?	-	?
O=C(Nc1nc2ccc(F)cc2s1)c1ccccn1	-	-	-	-
CCOC(=O)c1cnn(-c2ccc([N+](=O)[O-])cc2)c1N	-	-	14.9	-
O=C1c2ccccc2C(=O)N1/N=C/c1ccc(O)c(O)c1	47.3	-	-	-
Cc1ccc(-c2nc(N/N=C/c3ccncc3)c3ccccc3n2)cc1	76	.	55	?
CCN(CCCNC(=O)C1CCC(=O)N1C(C)C)c1cccc(C)c1 (configuration not stated)	-	.	-	-
ClCC1CO1 (configuration not stated)	.	-	.	-
NC(=O)c1cc([N+](=O)[O-])ccc1NCc1ccc(C(=O)O)cc1	.	-	.	-
COc1cccc(/C=C/C(=O)Nc2ccc3c(c2)OCCO3)c1OC	88	-	27	-
CC(C)(C)c1ccc(OCCON2C(=O)CCC2=O)c(Cl)c1	63	.	39	-
COc1ccccc1NS(=O)(=O)c1cc(NC(=O)Nc2ccccc2)ccc1N1CCCCC1	-	2.6µM	-	1.5µM
COc1cc(C(=O)NC(C)c2cnn(-c3ccccc3C)c2C)cc(OC)c1OC (configuration not stated)	-	?	15	-
CCOc1ccc(C(=O)Nc2ccccc2-c2ccccc2)cc1Cl	-	-	-	-
Cc1cccc(NC(=S)Nc2ccc(Oc3ccccc3)cc2)n1	-	-	-	9.3µM
SMILES	Shiga toxin inh	Pf growth 48h	CHX counter	Pf growth 96h
CCC1CCCCN1C(=O)CSc1nnc(-c2cccs2)o1 (configuration not stated)	89	-	29	-
COc1ccc(/C=N/NC(=O)c2ccc3nc[nH]c3c2)cc1	-	-	-	-
COc1ccc(-c2nn(-c3ccccc3)cc2CO)cc1	164	-	61	-
O=S1(=O)c2ccccc2Nc2ccccc21	-	-	-	?
COc1ccc(-n2nc(C(=O)NCC(=O)NCCC3=CCCCC3)c3ccccc3c2=O)cc1OC	-	?	-	9.3µM
Clc1ccc(CNc2nnnn2-c2ccccc2)c(Cl)c1	-	.	-	-
COc1ccc(/C=N/Nc2nc(NCc3ccco3)nc(Nc3ccc(OC)cc3)n2)cc1	-	14.7µM	-	?
Cc1cccnc1NC(=O)c1ccc(OCc2c(C)noc2C)cc1	52	-	22	-
O=[N+]([O-])c1ccc(Nc2c3ccccc3nc3ccccc23)cc1	-	?	-	-
COc1ccc(OC)c(C2=Nn3c(nnc3-c3cc(OC)c(OC)c(OC)c3)SC2)c1	-	6.57µM	-	-
Cc1ccc(NC(=O)CSCC(=O)N2CCCc3ccccc32)cc1	.	-	.	-
Cc1cccc(CSc2nc3c(cc2C#N)CCC3)c1	-	-	-	-
Cc1cccc(C)c1OCc1cc(C(=O)N2CCN(c3ccccn3)CC2)no1	46	-	44	?
Cc1c(NC(=O)c2cccc(S(=O)(=O)N3CCOCC3)c2)c(=O)n(-c2ccccc2)n1C	-	-	-	8.3µM
O=C(NCCCc1nc2ccccc2[nH]1)c1cccs1	-	-[5.75 µM]	-	-
O=S(=O)(NCCCSc1ccccc1)c1ccccc1F	-	-	-	-
CCCNC(=O)c1cc(Cl)c(NC(=O)C2=CSCCO2)cc1OC	19	-	-	-
O=C(N/N=C/c1cc(Cl)cc([N+](=O)[O-])c1O)c1ccc2c(c1)OCO2	-	?	-	-
CN(Cc1nc(-c2cccs2)no1)CC1(N2CCOCC2)CCCCC1	-	?	-	-
CN(C)CC(=O)N1c2ccccc2CCc2ccc(NC(=O)c3ccc(N)cc3)cc21	-	5.9µM	-	-
O=C(Nc1ccccc1C(=O)Nc1ccncc1)c1ccccc1	-	?	-	?
O=C(CSc1nc2ccccc2n1Cc1ccccc1Cl)N/N=C/c1ccccc1C(=O)O	-	?	17	5.2µM
O=C(Nn1cnc2ccccc2c1=O)c1ccc(Br)cc1	89.7	-	40.8	?
Cc1ccc(S(=O)(=O)NNC(=O)Nc2ccccc2F)c(C)c1	-	-	-	-
O=C(Nc1ccc(N2CCN(C(=O)c3cccs3)CC2)cc1)c1ccco1	-	-	-	?
CCCCN(C(=O)CCCc1nc2ccccc2c(=O)[nH]1)c1c(N)n(CC(C)C)c(=O)[nH]c1=O	.	-	.	-
CCOc1ccccc1N1CCN(Cc2cn[nH]c2-c2ccc(F)cc2)CC1	-	?	-	?
O=C(Nc1nc(-c2ccc(Cl)s2)cs1)c1ccncc1	-	-	-	10µM
Cc1cccn2c(=O)c3cc(C(=O)NC4CCCCC4C)n(C)c3nc12 (configuration not stated)	-	-	-	-
